Compound activity (PubChem BioAssay)
CHRM1 agonist: human M1 muscarinic receptor agonism. P11229. CHO-K1 hM1, Fluo-8 calcium fluorescence, agonist mode; 0% DMSO, 100% acetylcholine EC100. activation, % at 3 µM. 0.33% of 360,000 active. AID 588814;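 active means activation above the run's mean compound activation plus 3 SD, cut at about 16% in these data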;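 further: peak over basal fluorescence ratio within a 140 s kinetic read after compound addition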
Target sequence (P11229 whole entry, looked up): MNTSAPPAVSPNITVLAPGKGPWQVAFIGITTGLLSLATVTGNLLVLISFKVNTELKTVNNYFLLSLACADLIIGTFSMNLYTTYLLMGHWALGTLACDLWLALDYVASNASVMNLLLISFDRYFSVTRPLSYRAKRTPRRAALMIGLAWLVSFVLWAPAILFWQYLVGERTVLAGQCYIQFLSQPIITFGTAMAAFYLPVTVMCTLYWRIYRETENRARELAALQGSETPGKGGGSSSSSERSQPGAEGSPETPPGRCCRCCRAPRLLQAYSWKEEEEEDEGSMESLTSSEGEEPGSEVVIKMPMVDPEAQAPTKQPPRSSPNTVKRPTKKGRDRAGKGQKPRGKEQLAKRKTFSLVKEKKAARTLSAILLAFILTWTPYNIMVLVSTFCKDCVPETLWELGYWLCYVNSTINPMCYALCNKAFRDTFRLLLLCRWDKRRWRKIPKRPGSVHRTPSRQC
CHRM1 antagonist: antagonists of human M1 muscarinic receptor; P11229; CHO-K1 hM1, Fluo-8 calcium fluorescence, ACh EC80 antagonist; inhibition, % at 3 µM; 1.3% of 360,000 active; AID 588852;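 active means percent inhibition above its own plate's cutoff, namely the mean of that plate's compound wells plus 3 SD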;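 further: peak over basal fluorescence ratio during 140 s after agonist addition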
CHO-K1 Ca PAM: counter-screen for M1 PAMs: effect in parental CHO-K1 cells. ATP EC20, Fluo-8 calcium fluorescence; 0% at ATP EC20, 100% at ATP max. activation, % at 3 µM. 0.02% of 360,000 active. AID 602247;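 active means activation above the run cutoff, the mean activation of all test compounds plus 3 SD, cut at about 40% in these data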;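 further: peak over basal fluorescence ratio in a 140 s read after ATP addition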
M1 ag parental: nonselective activator or artifact in parental CHO-K1 cells. Fluo-8 calcium fluorescence; scaled to maximal ATP response, vehicle zero. activation, % at 3 µM. 0.48% of 360,000 active. AID 602248; in the data active means activation above about 15%;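 further: untransfected CHO-K1 host cells lacking M1 receptor as counterscreen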
M1 PAM: positive allosteric modulators of human M1 muscarinic receptor; CHO-K1 hM1, Fluo-8 calcium fluorescence, ACh EC20; 0% = ACh EC20, 100% = maximal ACh; activation, % at 3 µM; P11229; 0.088% of 360,000 active; in the data active means activation above about 19%, passing the limit was not always enough
CHO-K1 Ca antag: nonselective inhibitor or artifact in parental CHO-K1 cells | ATP-induced calcium, Fluo-8 fluorescence | inhibition, % at 3 µM | 0.6% of 360,000 active | AID 602250;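 active means inhibition above a per-plate cutoff, the plate's mean sample inhibition plus 3 SD, cut at about 24% in these data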
Numbers stand for hits; – = inactive; · = no result shown. Most compounds without a hit are left out; they make up all but 2.3% or so of the library.

SMILES	CHRM1 agonist	CHRM1 antagonist	CHO-K1 Ca PAM	M1 ag parental	M1 PAM	CHO-K1 Ca antag
Cc1ccc2c(c1)N(C(=O)CSc1nncn1C)C(C)(C)c1ssc(=S)c1-2	–	41.5	–	–	–	–
CCN(CC)C(=O)c1cccc(-c2csc(C(O)c3cccc(Cl)c3)n2)c1 (stereo unspecified)	–	–	–	–	–	–
COc1cccc(OCCSc2nc(N)cc(N)n2)c1	–	–	–	–	–	26.9
CN1CCN(S(=O)(=O)c2cccc(C(=O)N(Cc3ccccc3)c3ccccc3)c2)CC1	–	–	–	–	–	–
O=c1ccc(-c2ccc(S(=O)(=O)NCC3CCN(Cc4ccccc4F)CC3)s2)n[nH]1	–	93	–	–	–	–
CCOc1ccc(OCCC(=O)N(CC)CC(=O)NCc2cccs2)cc1	–	–	–	–	–	–
COc1cc2[nH]c3c(=O)n(N)c(=O)[nH]c3c2cc1OC	–	41	–	–	–	–
CS(=O)(=O)N1CCN(c2ccccc2NC(=O)Nc2cccc(Cl)c2)CC1	–	–	–	–	–	–
Cc1cc(OCC(=O)Nc2ccncc2)cc(C)c1Br	–	–	–	–	–	25
CCC(C(=O)NC1CCCCC1)n1c(SCc2cccc(C)c2)nc2ccncc21 (stereo unspecified)	–	–	–	–	–	–
O=c1[nH]nc(Br)c(=O)n1C(c1ccccc1)c1ccccc1	18.7	–	–	26.2	–	–
CC(C)Cc1nnc(NC(=O)CCC(=O)NCCc2ccc(Cl)cc2)s1	–	–	–	–	–	–
COc1cccc(C(c2nnnn2C(C)(C)C)N2CCN(C/C=C/c3ccccc3)CC2)c1OC (stereo unspecified)	–	42	–	–	–	–
Nc1c(C(=O)C2CC2)sc2nc(-c3ccccc3)cc(C(F)(F)F)c12	–	–	–	109	–	75
CN(C(=O)c1cccc(NC(=O)Cc2cccc(NC(=O)C3CCCN(C(=O)CCc4ccccc4)C3)c2)c1)C1CCC1 (stereo unspecified)	–	–	–	–	–	–
O=C(NCC1OCCCN1S(=O)(=O)c1cc(F)ccc1F)C(=O)NC1CCCCCC1 (stereo unspecified)	–	–	–	–	–	32
CC(C)Oc1cccc(C(=O)C2CCCN(Cc3cnc(N4CCCC4)s3)C2)c1 (stereo unspecified)	–	–	–	–	–	–
Cc1ccc(N2CC(C(=O)OCC(=O)Nc3cccc(Cl)c3C)CC2=O)cc1 (stereo unspecified)	–	–	–	–	–	–
O=C(O)c1ccccc1C(=O)Nc1ccc(Br)c(C(F)(F)F)c1	–	–	–	–	–	–
CN(C)CCC#CC1(O)c2ccccc2-c2ccccc21	–	66.0	–	–	–	–
CCCn1c(SCC(=O)N2N=C3/C(=C/c4ccc(OC)cc4)CCCC3C2c2ccc(OC)cc2)n[nH]c1=O (stereo unspecified)	–	–	–	24.5	–	–
O=S1(=O)CC(N2CC=CC2)CN1Cc1ccc(F)cc1 (stereo unspecified)	–	–	–	–	–	29.2
Nc1ncnc2c1ncn2C1CCCO1 (stereo unspecified)	20	–	–	–	–	–
CCC1CCc2sc(C(=O)NCC(c3ccccc3OC)N3CCCC3)cc2C1 (stereo unspecified)	–	43	–	–	–	–
COc1cccc(NC(=O)CCC2CCN(C(=O)Cc3cccc(F)c3)CC2)c1	–	–	–	–	–	–
SMILES	CHRM1 agonist	CHRM1 antagonist	CHO-K1 Ca PAM	M1 ag parental	M1 PAM	CHO-K1 Ca antag
Cc1cc(/C=C(\C#N)C(=O)NCc2ccco2)c(C)n1-c1cccnc1	–	–	–	–	–	–
Cc1sc2ccccc2[n+]1CC(=O)c1ccccc1	–	–	–	–	–	–
COc1ccccc1C(=O)OCc1c(F)cccc1Cl	–	–	–	–	–	–
CSc1ccc(CN2CCC(Oc3ccc(C(=O)N4CCCC4)cc3)CC2)cc1	–	87	–	–	–	–
CCN1CCN(c2cc(C(C)(C)C)nc3c(-c4ccccc4)c(C)nn23)CC1	–	–	–	18	–	–
C(=C\c1ccccc1)/CN1CCN(C(c2ccnc3ccccc23)c2nnnn2-c2ccc3c(c2)OCCO3)CC1 (stereo unspecified)	–	–	–	–	–	–
CCCC(=O)N1CCC1(C)C(=O)NS(=O)(=O)c1cccc(C)c1 (stereo unspecified)	–	–	–	–	–	–
CC1Cc2nc(SCC(=O)NCc3ccccc3)n(Cc3ccccc3)c(=O)c2S1 (stereo unspecified)	–	53	–	–	–	–
O=S(=O)(c1cc(F)ccc1F)N1CCN(c2ncnc3ccccc23)CC1	–	31	–	18	–	–
CCN(Cc1ccccc1)C(=O)Cn1c(=O)n(CCC(=O)N2CCCCC2)c(=O)c2sccc21	–	–	–	–	–	–
CC[C@H](C)[C@H]1CNC(=O)C(=O)N1CC1CCN(CC2CCC(C)CC2)CC1 (stereo partly specified)	–	–	–	–	–	–
COc1cccc(NC(=O)C2CCN(C(=O)[C@@H]3Cc4ccccc4CN3)CC2)c1	–	–	–	–	–	–
COc1ccc(NC(=O)C2CCN(S(=O)(=O)c3c(C)noc3C)CC2)cc1Cl	–	–	–	–	–	–
CCCC(=O)OCC(=O)Nc1ccc([N+](=O)[O-])cc1C#N	–	–	–	–	–	26
COC(=O)[C@]1(CC(C)C)N[C@H](c2ccc(-c3ccc(C(C)=O)cc3)cc2)[C@@H]2C(=O)N(C)C(=O)[C@@H]21	–	–	–	–	29.5	–
CC(C)[N+](C)(C)CC(O)CN(c1ccccc1)c1ccccc1 (stereo unspecified)	–	86	–	–	–	–
CCOC(=O)C1=C(C)N(c2ccc(OCC)cc2)C(=O)/C1=C\c1ccco1	–	–	–	–	–	–
N#CC1C=Cc2c(ccc3ccccc23)N1C(=O)c1ccccc1 (stereo unspecified)	–	–	–	–	–	–
CON(C)C(=O)CC1(CN(Cc2ccccc2)C(=O)OC(C)(C)C)CCCCC1	–	–	–	–	–	–
O=C(NCCSc1ncc(-c2ccc(F)cc2)[nH]1)c1ccc2c(c1)OCO2	–	–	–	–	–	–
O=C(Nc1ccc2c(c1)OCCO2)c1[nH]c(C(F)(F)F)nc1-c1ccccc1	–	–	–	–	–	–
CC(CN1CCCCC1)OC(=O)c1ccc2c(c1)OCO2 (stereo unspecified)	–	–	–	–	–	–
Cc1ccccc1NC(=O)c1ccc(CN(c2ccccc2)S(=O)(=O)c2ccccc2)cc1	–	–	–	–	–	–
O=c1cc(-c2ccc(O)cc2)oc2cc(O)cc(O)c12	–	–	–	–	–	–
N#C/C(=C\c1coc2ccc(O)cc2c1=O)C(=O)Nc1nc2ccccc2s1	62	–	–	58	–	40
CSCC[C@@H](CO)NC(=O)[C@H]1O[C@@H](n2ccc(N)nc2=O)[C@H](O)[C@@H]1O	–	–	–	–	–	–
Cc1cc(C(=O)N2CCC2(C)C(=O)O)nn1C(C)(C)C (stereo unspecified)	–	–	–	–	–	26.8
